Source: PubChem BioAssay
VACV mCherry inh = inhibitors of vaccinia virus infection (mCherry reporter signal); Potency, µM (top dose mostly 36.5 µM), most hits filed as inhibitors; AID 720579; Vaccinia virus mCherry reporter infection, fluorescence; hit rate 0.63% among 310,000; calls by dose curve; tested in A549 cells; note: nearly all actives have a fitted effect of over 35% in size
HCMV antiviral = inhibitors of human cytomegalovirus; activity change, negative = inhibition, % at 57.5 µM; hit rate 4.5% among 410,000; AID 1259415; HFF cells, HCMV-luciferase reporter, 72 h; active compounds read low; in the data active = activity change below about -60%; inconclusive = no clear call, values can overlap the other calls; inactive = above about -39%
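Luciferase read-out from HCMV-luciferase-infected HFFs (MOI 1 PFU/cell) 72 h post infection at 37C; compounds added after 16 h cell attachment; activity normalized between buffer-only basal and Salinomycin (10uM) inhibitor controls.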
HCV inh = HCV inhibition. Huh7.5.1 HCVcc-Cre infection, luciferase reporter, 44 h. Potency, µM (titrated, usually from 41.8 µM), usual class: inhibitors. hit rate 3.4% among 340,000. AID 651820
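Cells seeded at 1,000/well and cultured 4 h, then compounds added followed by HCVcc-Cre virus (~0.5 moi). After 44 h further culture, luciferase substrate was added, plates held 15 min at room temperature, and luminescence read for 15 sec.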
Vaccinia Venus = inhibitors of vaccinia virus (Venus reporter). Vaccinia virus Venus reporter expression, fluorescence. Potency, µM (series often up to 36.5 µM), actives largely listed as inhibitors. hit rate 0.46% among 330,000; calls by dose curve; tested in A549 cells; note: nearly all actives have a fitted effect of over 30% in size
FMDV inh = blocks foot and mouth disease virus. FMDV antiviral cell-based qHTS. Potency, µM (series often up to 57.9 µM), hits mostly inhibitors. hit rate 1.2% among 410,000. AID 1159524; calls by dose curve; tested in HEK293T cells; note: read-out not given here; nearly all actives have a fitted effect of over 45% in size
Sm TGR block = inhibitors of Schistosoma mansoni thioredoxin glutathione reductase | Q962Y6 | purified TGR, DTNB reduction, TNB absorbance 405 nm | Potency, µM (series often up to 114 µM), most hits filed as inhibitors | hit rate 3% among 360,000 | AID 485364; note: nearly all actives have a fitted effect of over 60% in size
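TGR 20 nM + NADPH 100 uM (dispensed conc.), cpd preinc 15 min RT; start with NADPH (500 uM addition) then DTNB (15 mM addition). Kinetic TNB absorbance, 405 nm filter. Four-parameter Hill fit across titration.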
A number is an active result; . = inactive; ? = inconclusive; / = not tested or not shown; + = active, no number; [ ] = another dose, or the depositor's remark. Hits are enriched below; roughly 9.3% of the tested compounds scored in any of these assays. Unless noted, calls come from the whole dose curve; as a rule, active = well fitted curve in the direction sought with a large enough effect; inconclusive = small, poorly fitted or top-dose-only effect, or another doubt; inactive = no such curve, though single readings can be large; an effect the other way counts as inactive or inconclusive.

SMILES	VACV mCherry inh	HCMV antiviral	HCV inh	Vaccinia Venus	FMDV inh	Sm TGR block
O=S(=O)(NCC(c1ccco1)N1CCOCC1)c1ccc(Br)cc1 (stereo not drawn)	.	.	/	.	.	.
Cc1ccc(/C=C/C(=O)N2CCN(S(=O)(=O)c3ccc(C)c(C)c3)CC2)o1	.	.	.	.	.	13µM
COc1ccc(C(=O)N2CCc3[nH]nc(-c4ccccc4)c3C2)cc1	.	.	11.2µM	.	.	.
COc1ccccc1-n1cc(-c2ccccc2)c2c(=S)nc[nH]c21	/	-68.7	.	/	.	.
CC1CC(C)(O)CC(C(O)CC2CC(=O)NC(=O)C2)C1=O (stereo not drawn)	?	-74.8	?	35.5µM	?	/
c1ccc(CNn2nnc3ccccc32)cc1	.	.	/	.	.	/
Cc1ccc2nc(/C(C#N)=C/c3cccc(Br)c3)[nH]c2c1	.	?	/	.	.	.
COc1ccc(/C(C)=N/OCC(=O)N=Nc2c(O)[nH]c3ccc(Br)cc23)cc1	.	.	?	.	39.8µM	.
Cc1ccc(S(=O)(=O)N2[C@H](c3ccccc3)CC(=O)[C@@H]3CN(S(=O)(=O)c4ccccc4)[C@H](c4ccccc4)C[C@@H]32)cc1	.	.	/	.	.	/
COc1ccc(S(=O)(=O)N(CC(=O)Nc2ccc3c(c2)OCO3)c2ccc(C)cc2)cc1	.	.	/	.	.	.
CCN=C1S/C(=C/c2ccc(-c3ccc(F)cc3)o2)C(=O)N1CC	.	/	.	.	.	45µM
CCc1ccc(CNC(=O)c2ccc(-c3nc(CS(=O)(=O)c4ccccc4)c(C)o3)cc2)cc1	.	?	/	.	.	?
COc1ccc(Cl)cc1-c1cc(C(=O)Nc2ccc(C)c(NS(C)(=O)=O)c2)[nH]n1	.	?	/	.	32µM	/
COc1cc(C2c3cc4c(cc3OC(NCCc3ccccc3)C2C)OCO4)cc(OC)c1OC (stereo not drawn)	?	-82.0	.	?	.	/
COc1ccc2[nH]c3c(c2c1)CCN1C(=O)C(CC(=O)NCCN2CCOCC2)C[C@H](C(=O)N(C(C)C)C(C)C)[C@@]31C (stereo partly drawn)	.	.	?	?	.	/
Cc1ccc(-n2ncc(C(=O)Nc3ccc4c(c3)OCCO4)c2C2CCN(C(=O)OC(C)(C)C)CC2)cc1C	.	+	/	.	.	.
Nc1ccc(Cc2ccc(N)cc2)cc1	.	.	.	.	.	/
CCn1cc(C(=O)NCc2cccnc2)c(=O)c2cc(F)c(N3CCN(C(=O)c4ccco4)CC3)cc21	/	.	?	.	?	.
Cc1[nH]c2ccccc2c1CCN(Cc1cccnc1)C(=S)Nc1ccc(F)cc1	?	.	.	.	.	.
c1cc2c(cc1C1CCCCC1)c1c3n2CCN=C3CCC1	/	.	?	.	.	7.9µM
CCOc1ccc(C(=O)C2CCN(C(=O)c3ccc([N+](=O)[O-])cc3)CC2)cc1	/	?	10µM	/	?	.
Cc1cc(-c2ccccc2)nc(N/N=C/c2ccc(N(C)C)cc2)n1	/	.	13µM	/	.	/
CCOC(=O)CNC1CC(=O)N(c2ccc(Br)cc2)C1=O (stereo not drawn)	/	.	.	/	.	10µM
CCOc1ccc(C(O)c2nccn2Cc2ccccc2)cc1 (stereo not drawn)	.[1.46 µM]	.	.	.	.	.
C=CCn1c(SCC(N)=O)nc2scc(-c3ccc(C)o3)c2c1=O	/	.	?	/	.	18µM
SMILES	VACV mCherry inh	HCMV antiviral	HCV inh	Vaccinia Venus	FMDV inh	Sm TGR block
C=CCn1c(SCC(=O)NCC2CCCO2)nc2scc(-c3ccc(OC)cc3)c2c1=O (stereo not drawn)	.	.	/	.	.	.
CCC(=O)C1=C(c2cccc([N+](=O)[O-])c2)N(C(=O)CC)n2c(nnc2C2CCCCC2)S1	?	-99	/	?	.	.
CC1CC(C)(C)OC(c2ccc(C(C)C)cc2)O1 (stereo not drawn)	.	.	.	.	.	/
COC(=O)c1cc(C(=O)OC)cc(N2C(=O)CC(NNC(=O)c3ccccc3Cl)C2=O)c1 (stereo not drawn)	.	.	.	.	.	.
O=C(CSc1c2c(nc3cc(Cl)ccc13)CCCC2)NCc1ccccc1Cl	.	-80	/	.	?	.
CCN(CC)C(=O)c1ccc(Nc2nnc(-c3ccc(O)cc3)c3ccccc23)cc1	/	?	?	/	?	.
CN(C)c1ccc(CNC(=O)CCNS(=O)(=O)c2cc(Br)cnc2N)cc1	.[7.34 µM]	/	.	.[7.34 µM]	.	.
O=C(CSc1nc2ccccc2[nH]1)NCc1ccco1	.	.	.	.	/	.
O=S(=O)(CC(CN1CCCCC1)N1CCCCC1)c1ccccc1 (stereo not drawn)	/	-99	?	/	35µM	.
COc1c(OC(C)=O)ccc(/C=C/c2ccc3cccc(OCc4ccccc4)c3n2)c1[N+](=O)[O-]	.	.	7.1µM	?	.	.
O=C(OCC(=O)c1ccc(Cl)cc1Cl)c1ccc2c(c1)C(=O)N(c1cccc3ncccc13)C2=O	/	.	.	/	.	.
COc1ccccc1N1C(=O)c2cccc3c(Cl)ccc(c23)C1=O	.	-82.2	?	.	.	.
CCN(CC)CCN(Cc1cc2cccc(C)c2[nH]c1=O)C(=S)Nc1ccccc1	.	.	?	.	.	.
CCOc1cc(/C=C2\C(=O)ON=C2C)ccc1OCc1ccccc1	.	-76	.	.	28µM	.
O=C(CCNc1ccc(Cc2ccncc2)cc1)c1cccc([N+](=O)[O-])c1	.	.	.	.	.	.
COc1ccc(CN(C(=O)/C=C/C(=O)c2ccc(OC)cc2O)C(C(=O)NC2CCCCC2)c2ccncc2)cc1 (stereo not drawn)	.	-84	.	?	.	.
Cc1ccc(Oc2nc(-c3ccccc3)ncc2S(C)(=O)=O)cc1	/	.	.	.	.	.
COc1ccc(C(=O)c2c(-c3ccc(OC)cc3)oc3ccc(-c4ccc(OC)nc4)cc23)cc1	.	.	.	.	.	/
CCCn1c2ccc(F)cc2c2nnc(SCCN(CC)CC)nc21	.[7.34 µM]	.	/	.[7.34 µM]	.	.
Cn1c(N)c(C(=O)COC(=O)c2ccccc2C(=O)c2ccc(Cl)c([N+](=O)[O-])c2)c(=O)n(C)c1=O	?	/	11µM	?	?	/
O=C1/C(=C\c2ccccc2)CCc2c1[nH]c1ccccc21	/	.	?	/	.	.
CC1(c2cccc(Br)c2)NC(=O)N(CC(=O)N2CCc3ccccc32)C1=O (stereo not drawn)	.	.	10µM	.	.	.
CCOC(=O)N/N=C/c1c(C)nn(-c2cccc(C(F)(F)F)c2)c1Cl	?	?	2.24µM	?	?	.
CCOc1ccc(CN2CCN(c3ncnc4scc(-c5ccccc5)c34)CC2)cc1	.	.	?	.	?	.
Cc1n[nH]c(=O)c2c(NC(=O)CSc3nc4ccccc4c(=O)n3CCCO)oc(C)c12	.	-87	.	.	.	.
Cc1ccc(NC(=S)NCCc2c[nH]c3ccccc23)c(C)c1	/	-89.7	?	/	.	.
CC1(C)N=C(SCC(=O)Nc2ccc(Cl)cc2Cl)C(c2ccccc2)=N1	/	.	?	/	?	.
CC(CCc1ccccc1)NCC(O)COc1ccccc1 (stereo not drawn)	/	.	?	/	.	.
